Assay outcomes as filed in PubChem.
ALDH1A1 block: inhibitors of human aldehyde dehydrogenase 1A1. P00352. Purified ALDH1A1, NADH fluorescence, propionaldehyde substrate. Potency, µM (top dose mostly 75.3 µM), hits mostly inhibitors. hit rate 7.3% among 220,000
Target sequence (P00352 whole entry, looked up): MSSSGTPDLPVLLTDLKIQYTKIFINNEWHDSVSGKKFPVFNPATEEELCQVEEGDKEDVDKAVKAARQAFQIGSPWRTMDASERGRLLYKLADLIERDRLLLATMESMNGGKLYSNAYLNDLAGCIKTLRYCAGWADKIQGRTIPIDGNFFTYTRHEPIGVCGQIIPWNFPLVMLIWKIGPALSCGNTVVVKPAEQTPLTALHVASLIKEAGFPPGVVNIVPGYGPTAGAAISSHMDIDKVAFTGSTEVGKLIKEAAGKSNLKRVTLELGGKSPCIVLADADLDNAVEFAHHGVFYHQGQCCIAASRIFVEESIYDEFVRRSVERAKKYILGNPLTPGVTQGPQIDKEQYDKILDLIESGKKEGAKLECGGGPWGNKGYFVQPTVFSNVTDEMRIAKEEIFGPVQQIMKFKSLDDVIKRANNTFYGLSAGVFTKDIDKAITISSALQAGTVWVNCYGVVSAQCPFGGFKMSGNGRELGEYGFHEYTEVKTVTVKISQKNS
IMPase inh: cell-permeable inhibitors of inositol monophosphatase (IMPase) | P97697 | CHO-M1 cells, IP1 accumulation, HTRF TR-FRET ratio | inhibition (IP1 accumulation), % at 46.1 µM | 120,000 tested, under 10 active; active means well fitted curve in the direction sought with a large enough effect in the signal ratio, not every such curve was filed as active; inconclusive means small, poorly fitted or top-dose-only effect, or a change in a side signal; inactive means no such curve, though single readings can be large or run the other way; the % refers to the signal ratio;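 further: cells stimulated with carbachol in lithium chloride buffer; higher means more IMPase inhibition seen as more IP1 and lower FRET ratio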
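Carbachol-driven Gq signalling in CHO-M1 cells (2000/well) generates IP1. Compounds that block IMPase raise IP1 and so reduce the FRET signal from Eu-anti-IP1 and d2-IP1 after a 10 min room-temperature lysis.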
HPGD block: inhibitors of human 15-hydroxyprostaglandin dehydrogenase (HPGD); hit rate 4.3% among 150,000; P15428; purified HPGD, NADH fluorescence kinetic, PGE2 substrate; Potency, µM, most hits filed as inhibitors
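NADH formation kinetics: reaction with 30 uM PGE2 and 1 mM NAD+ (final), 20 nM enzyme, Tris-HCl pH 8 with Tween 20, after 15 min compound preincubation at room temperature. Fluorescence change, last versus first of five reads.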
Of the large screens only hits and unclear results are named; the others gave an inactive call. The list is not random: actives were taken first. Their share in the collection is about 9%. Unless noted, the call rests on the fitted dose curve; in most records, active means well fitted inhibition curve with a large enough effect (not every such curve was filed as active); inconclusive means small, poorly fitted or top-dose-only effect, or another doubt; inactive means no such curve, though single readings can be large or run the other way.

NC(=O)C1CCN(C2CC(=O)N(c3ccc(F)c(Cl)c3)C2=O)CC1 (centres undefined)	ALDH1A1 block 25µM
Cc1cc(NC(=O)CSc2ncn(-c3ccccc3)n2)no1	ALDH1A1 block inconclusive
Clc1ccc(Cn2cc(/C=N/n3cnnc3)c3ccccc32)c(Cl)c1	none
Cc1noc(C)c1COc1ccc(C(=O)OCC(=O)NC2CCCCC2C)cc1 (centres undefined)	ALDH1A1 block inconclusive (no result: HPGD block)
O=C(COC(=O)c1cccnc1Cl)Nc1ccc2c(c1)OCCO2	none (no result: IMPase inh, HPGD block)
Cn1c(=O)c2c(ncn2C[C@@H](O)CO)n(C)c1=O	none
O=C(CSc1nnnn1C1CCCCC1)Nc1cccc(NC(=O)c2ccco2)c1	ALDH1A1 block 28µM
O=C(O)[C@H]1[C@H]2C[C@H]3c4[nH]c5ccccc5c4CCN3C[C@@H]2CC[C@@H]1O	none
COc1ccc(CC(=O)OC2CCCN(C)C2)cc1 (centres undefined)	none (no result: IMPase inh, HPGD block)
Cc1cc(C2=NNC(=NC3CC3)SC2)c(C)n1Cc1ccco1	ALDH1A1 block 20µM
Cc1ccc(-c2nc(N)sc2CC(=O)OCC(=O)NCC2CCCO2)cc1 (centres undefined)	ALDH1A1 block inconclusive, HPGD block 31.6µM (no result: IMPase inh)
Cn1c(-c2ccc(F)cc2)cnc1NCc1ccc(F)cc1	ALDH1A1 block inconclusive, HPGD block inconclusive
Cc1cccc(NC(=O)NC2CC(=O)N(c3ccc4c(c3)OCCO4)C2)n1 (centres undefined)	none (no result: IMPase inh, HPGD block)
COc1ccc(S(=O)(=O)N2CCCCC2)cc1	IMPase inh inconclusive
CCOC(=O)C1(C)C=C(Nc2ccc(C(=O)O)cc2)C(=O)N1c1ccc(C(=O)O)cc1 (centres undefined)	none (no result: ALDH1A1 block, HPGD block)
CCC(=O)NC(=S)Nc1ccc(NC(=O)COc2ccccc2)cc1	ALDH1A1 block 25.1µM
CCOC(=O)c1c(NC(=O)CCC(=O)O)sc2c1CCCCC2	ALDH1A1 block 8.91µM, HPGD block 8.91µM (no result: IMPase inh)
CC(C)CCn1c(O)c(N=Nc2ccccn2)c2ccccc21	ALDH1A1 block 0.35µM (no result: IMPase inh)
COCCNC(C(=O)Nc1cc(Cl)cc(Cl)c1)c1ccccc1 (centres undefined)	ALDH1A1 block 14µM
CC(C)Cn1nnnc1S(=O)(=O)Cc1cccc(C#N)c1	ALDH1A1 block 3.5µM (no result: IMPase inh)
COc1ccc(/C=C/S(=O)(=O)NCc2ccccc2)cc1OC	none (no result: IMPase inh, HPGD block)
COCCN1C(=O)CC(NNC(=O)c2ccc(S(=O)(=O)N3CCCC3)cc2)C1=O (centres undefined)	none (no result: IMPase inh, HPGD block)
CC(=O)OC1CC(C)OC(C)O1 (centres undefined)	none (no result: IMPase inh)
CCCC/C(C)=N/NC(=O)Nc1ccccc1	none
COc1ccc(-n2c(-c3ccco3)n[nH]c2=S)cc1	ALDH1A1 block inconclusive, HPGD block inconclusive
COc1ccc(S(=O)(=O)N(CC(=O)Nc2ccc(S(=O)(=O)N3CCOCC3)cc2)Cc2ccc(F)cc2)cc1	ALDH1A1 block inconclusive (no result: IMPase inh)
Cc1ccc(NC(=O)CSc2nnc(-c3ccco3)c(-c3ccco3)n2)cc1	ALDH1A1 block 3.2µM, HPGD block 11µM
CN(C)CCCO[C@H]1C([C@H](O)CO)O[C@@H]2OC(C)(C)O[C@@H]21 (some centres undefined)	none (no result: IMPase inh)
COc1ccc(OCCSc2nnc(CC(=O)Nc3cccc(Cl)c3Cl)n2C)cc1	ALDH1A1 block inconclusive
C/C=C\C1=C(CO)[C@H](O)[C@H]2OC2[C@@H]1O (some centres undefined)	none (no result: IMPase inh, HPGD block)
CC(C)(CSc1ccccn1)NS(=O)(=O)c1ccccc1	ALDH1A1 block inconclusive (no result: IMPase inh)
CC(=O)Nc1ccc(S(=O)(=O)Nc2ccc(S(=O)(=O)N3CCCC3)cc2)cc1	ALDH1A1 block 2.8µM
COc1ccc(CCNC(=O)c2cc(-c3ccccc3)nc3ccccc23)cc1OC	none (no result: ALDH1A1 block, HPGD block)
CC(C)Oc1cccc(C(=O)NC(=S)Nc2ccc(Cl)c(C(=O)O)c2)c1	ALDH1A1 block inconclusive
CC(Oc1ccccc1)C(=O)Nc1nnc(C2CCCCC2)s1 (centres undefined)	none (no result: IMPase inh, HPGD block)
COc1ccc(CNC(=S)Nc2cc(C)cc(C)c2)cc1	none
O=C(Nc1cccc(S(=O)(=O)N2CCOCC2)c1)c1c2c(nc3ccccc13)CCC2	none (no result: IMPase inh)
CC(=O)c1ccc2c3c(ccc(O)c13)CC2	ALDH1A1 block inconclusive, HPGD block 14.1µM
Cc1c(NC(=O)CN2CCC(C(N)=O)CC2)cccc1[N+](=O)[O-]	none (no result: IMPase inh, HPGD block)
Cc1ccc(N2C(=O)[C@@H]3[C@H](C2=O)C2c4ccccc4C=CN2[C@@H]3C(=O)c2ccco2)c(C)c1 (some centres undefined)	ALDH1A1 block 7.9µM, HPGD block 35µM
Cn1nc([N+](=O)[O-])nc1Sc1nnnn1-c1ccc(C(=O)O)cc1	none (no result: IMPase inh, HPGD block)
CC(C)Oc1cccc(C(=O)NC(=S)Nc2cccc(C(F)(F)F)c2)c1	ALDH1A1 block 18µM
CSc1sc(C(=O)NCC2CC2)c(-c2cccs2)c1C#N	ALDH1A1 block 8.9µM (no result: IMPase inh, HPGD block)
Clc1ccc(-c2nc3sccn3c2/C=N/OCc2ccc(Cl)c(Cl)c2)cc1	none (no result: IMPase inh, HPGD block)
